Screening data (PubChem)
Shown are actives, neighbours in structure and some others; about 9.9% of the full set was active somewhere.
ALDH1A1 block – inhibitors of human aldehyde dehydrogenase 1A1 | P00352 | 220,000 tested, 7.3% active | Purified ALDH1A1, NADH fluorescence, propionaldehyde substrate | Potency, µM (titrated, usually from 75.3 µM), for the others: top-dose activity, negative = inhibition, actives largely listed as inhibitors; active means well fitted inhibition curve with a large enough effect, not every such curve was filed as active; inconclusive means small, poorly fitted or top-dose-only effect, or another doubt; inactive means no such curve, though single readings can be large or run the other way;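 further: plate controls were no enzyme wells and a reference inhibitor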
Tau fluor counter – counter-screen for tau fibril formation inhibitors. Potency, µM (series often up to 57.7 µM), for the others: at the top dose activity change, negative = decrease. tau K18 P301L Alexa594 fluorescence, heparin fibrillization. 280,000 tested, 0.93% active; further: nearly all actives have a fitted effect of over 55% in size
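Human tau K18 P301L (15 uM unlabeled, 0.24 uM Alexa 594-labeled) in 100 mM sodium acetate pH 7 with 20 uM heparin, 6 hr at 37 C. ThT 30 uM added, 1 hr ambient; Alexa 594 FP and total fluorescence read at 555/632 nm.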
Tau fibril FP – inhibitors of human tau fibril formation | AID 1468 | P10636 | Potency, µM (highest dose often 57.7 µM), inactives show top-dose activity, negative = inhibition, hits mostly inhibitors | 280,000 tested, 0.39% active | K18 P301L tau heparin fibrillization, Alexa594 FP, 6 h; further: nearly all actives have a fitted effect of over 55% in size
Target sequence (P10636 561-689 P618L limits assumed): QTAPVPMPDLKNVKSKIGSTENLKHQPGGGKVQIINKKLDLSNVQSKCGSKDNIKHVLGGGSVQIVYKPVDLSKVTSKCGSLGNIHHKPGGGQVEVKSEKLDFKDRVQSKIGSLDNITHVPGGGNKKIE
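Human K18 P301L fragment (15 uM unlabeled plus 0.24 uM Alexa 594-labeled) in 100 mM sodium acetate pH 7 with compound, aggregation induced by 20 uM heparin for 6 hr at 37 C. ThT (30 uM) added for 1 hr, then Alexa 594 FP read.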
HPGD inh – blocks human HPGD enzyme activity; AID 894; purified HPGD, NADH fluorescence kinetic, PGE2 substrate; P15428; 150,000 tested, 4.3% active; Potency, µM, for the others: at the top dose activity change, negative = inhibition, actives largely listed as inhibitors; active means well fitted inhibition curve with a large enough effect, not every such curve was filed as active; inconclusive means small, poorly fitted or top-dose-only effect, or another doubt; inactive means no such curve, though single readings can be large or run the other way
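NADH formation kinetics: reaction with 30 uM PGE2 and 1 mM NAD+ (final), 20 nM enzyme, Tris-HCl pH 8 with Tween 20, after 15 min compound preincubation at room temperature. Fluorescence change, last versus first of five reads.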
Tau fibril ThT – blocks human tau fibril formation measured by thioflavin T | P10636 | recombinant tau K18 P301L (four-repeat tau fragment), heparin-induced fibrillization, ThT fluorescence | Potency, µM (doses to about 57.4 µM), inactives show top-dose activity, negative = inhibition, most hits filed as inhibitors | 270,000 tested, 2.1% active | AID 1460; further: nearly all actives have a fitted effect of over 55% in size
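Tau K18 P301L fragment (15 uM unlabeled plus 0.24 uM Alexa 594-labeled) in 100 mM sodium acetate pH 7 with compound, fibrillization induced by 20 uM heparin for 6 hr at 37 C. Thioflavin T (30 uM) added, fluorescence read after 1 hr (ex 450, em 510 nm).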
KDM4E inh – inhibitors of human JMJD2E histone demethylase; JMJD2E catalytic domain, FDH-coupled NADH fluorescence (FDH is formaldehyde dehydrogenase); Potency, µM (highest dose often 57.1 µM), for inactives: top-dose activity change, negative = inhibition, actives largely listed as inhibitors; 230,000 tested, 1.6% active; AID 2147; active means well fitted inhibition curve with a large enough effect, not every such curve was filed as active; inconclusive means small, poorly fitted or top-dose-only effect, or another doubt; inactive means no such curve, though single readings can be large or run the other way;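 further: 0% = wells with enzyme and -100% = buffer wells without enzyme; nearly all actives have a fitted effect of over 50% in size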
Target sequence (B2RXH2 1-337 limits assumed): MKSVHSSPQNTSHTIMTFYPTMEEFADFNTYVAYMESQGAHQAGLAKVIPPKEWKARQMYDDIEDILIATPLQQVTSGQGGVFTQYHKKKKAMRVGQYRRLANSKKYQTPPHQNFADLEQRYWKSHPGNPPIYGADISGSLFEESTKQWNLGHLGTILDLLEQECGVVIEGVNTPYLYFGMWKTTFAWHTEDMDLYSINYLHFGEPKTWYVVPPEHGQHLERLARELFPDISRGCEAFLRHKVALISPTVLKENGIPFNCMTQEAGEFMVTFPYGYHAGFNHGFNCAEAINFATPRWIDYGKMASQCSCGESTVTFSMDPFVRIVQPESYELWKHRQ
Numbers without * were called inactive; ? = inconclusive; / = no result given; [ ] = another dose, or the depositor's remark. Unless noted, the call rests on the fitted dose curve; in most records, active means well fitted curve in the direction sought with a large enough effect; inconclusive means small, poorly fitted or top-dose-only effect, or another doubt; inactive means no such curve, though single readings can be large; an effect the other way counts as inactive or inconclusive. Unless noted, on the % scale 0 is the no-effect control and ±100 the full control effect; potency means the concentration at half of the fitted maximal effect.

SMILES | ALDH1A1 block | Tau fluor counter | Tau fibril FP | HPGD inh | Tau fibril ThT | KDM4E inh
Cc1ccc(S(=O)(=O)Nc2ccc(NC(=O)Nc3cccc(C(F)(F)F)c3)cc2)cc1 | -2% | 2.5µM*[quencher] | 13µM* | -8% | -11% | -9%
CC(C)(C)OC(=O)[C@H](Cc1ccccc1)NC(=O)c1[nH]cnc1C(=O)Nc1ccc(Cl)cc1 | / | ? | 13µM* | / | 15% | -20%
CC1CCN(c2ccccc2NC(=S)NC(=O)C(C)(C)C)CC1 | 1.3µM* | -10% | 1% | / | -3% | -9%
O=C(O)c1cccc(-c2ccc(/C=N/NC(=O)c3cccnc3)o2)c1 | ? | -3% | 3% | ? | ? | 9%
CC(=O)c1cc(C#N)c(SCc2ccccc2)nc1C | 18µM* | -24% | 3% | -20% | -18% | -1%
COC(=O)c1ccc(S(=O)(=O)N2CCCCCC2)cc1 | 6% | 2% | -2% | -14% | 1% | 6%
O=S(=O)(c1ccc2nc(Nc3ccc(F)cc3)ccc2c1)N1CCCC1 | / | ? | -14% | / | ? | /
CCC(Sc1nc(-c2ccccc2)cc(=O)[nH]1)C(=O)O (centres undefined) | -1% | -1% | 2% | -9% | -4% | 0%
O=C(O)CCCN1C(=O)/C(=C/c2cn(-c3ccccc3)nc2-c2cccs2)SC1=S | -10% | -4% | ? | / | 16µM* | 1%
Nc1ccc(C(=O)OCc2nc3ccccc3s2)cc1 | 10% | -28% | 2% | / | -15% | -4%
CC(=O)Nc1ccc(NC(=O)c2ccc3c(c2)N(Cc2cccc(Cl)c2)C(=O)c2ccccc2S3(=O)=O)cc1 | / | ? | 16µM* | / | -11% | /
O=C(O)CSCc1cccc2ccccc12 | 11%[13.5 µM] | / | / | -9% | / | /
COC(=O)c1cccc(C23CC4(C2)[C@H](CN(Cc2ccc(-c5ccccc5)cc2)[C@@H]4c2ccccc2)C3c2ccc(C(F)(F)F)cc2)c1 (some centres undefined) | 0% | 3% | -3% | -8% | -4% | 20µM*
Cc1ccc(N2C(=O)C3ON(c4ccccc4)C(c4ccncc4)C3C2=O)cc1 (centres undefined) | 2.5µM* | -2% | 1% | -27% | -3% | 2%
COC(=O)N1CCC2(CC1)CN(c1ccncc1)C2 | 9% | / | / | -10% | / | /
O=C(COc1ccccc1)NC(=S)Nc1cccc(NC(=O)c2ccccc2Cl)c1 | 10µM* | ? | ? | / | 14% | -2%
COc1ccc(OC)c(NC(=O)CSc2nnc(-c3ccco3)n2-c2ccc(C(=O)O)cc2)c1 | 25µM* | -1% | -3% | ? | -6% | -4%
O=c1[nH]n(-c2ccc(Cl)cc2)c2ncccc12 | 2% | -11% | 9% | 11µM* | ? | 4%
Nc1ccccc1-c1n[nH]c(=S)s1 | ? | -7% | 6% | / | -16% | ?
CCC(C(=O)Nc1ccc(C(=O)OC)cc1)n1c(=O)c(-c2ccccc2NC(C)=O)nc2ccccc21 (centres undefined) | / | 9% | 10% | / | 2% | /
O=c1c(-c2cccc(Cl)c2)nc2cncnc2n1-c1ccccc1 | -7% | / | / | / | / | /
COc1cccc(C(=O)N2CCN(Cc3cn[nH]c3-c3ccc(F)cc3F)CC2)c1 | ? | -3% | -22% | / | -2% | 3%
O=C(COc1ccc(S(=O)(=O)N2CCc3ccccc32)cc1Cl)NCc1ccccn1 | 14µM* | -17% | -2% | -5% | ? | -25%
COc1cc(S(=O)(=O)Nc2ccc3cn[nH]c3c2)ccc1Cl | -15% | -26% | -12% | / | -3% | -13%
CC(=O)Nc1ccc(/C=C/c2ccc3c([N+](=O)[O-])cccc3n2)cc1 | 3% | -11% | 14% | / | 1.4µM* | -1%
SMILES | ALDH1A1 block | Tau fluor counter | Tau fibril FP | HPGD inh | Tau fibril ThT | KDM4E inh
C=CCNC(=S)/C(=C(/[O-])c1ccc([N+](=O)[O-])cc1)[n+]1ccccc1 | ? | -18% | ? | / | ? | 22µM*
CN1CCN(C(=O)c2ccc(C3SCC(=O)N3Cc3ccco3)cc2)CC1 (centres undefined) | ? | 8% | 2% | 13µM* | -3% | 6%
N=C1C(c2nc3ccccc3[nH]2)=C(O)CN1c1ccccc1 | 13% | -19% | -5% | -12% | ? | 3%
CC(=O)NC(NC(C)=O)c1ccc(Br)cc1 | 9% | -1% | -9% | -7% | -2% | 3%
CCCC(=O)Nc1ccc2c(c1)C(=O)N(CCC(=O)O)C2=O | ? | 2% | -2% | ? | 5% | ?
Cc1nc2ccccc2c(=O)n1-c1ccc(NC(=O)c2ccccc2[N+](=O)[O-])cc1 | / | -7% | -9% | / | -3% | /
O=C(Cn1c(=O)c2cccn2c2ccccc21)NCc1ccccc1F | / | ? | -2% | / | ? | /
COc1ccc(N=Nc2nc(-c3ccccc3)c(-c3ccccc3)[nH]2)cc1 | -3% | ? | 6% | -10% | 4µM* | -8%
Cc1cc(C)c2c(-n3cccc3)c(C(=O)NNS(=O)(=O)c3ccccc3)sc2n1 | 4.5µM* | 2% | 5% | -8% | -20% | 1%
CCCOc1ccc(Oc2nc(-c3ccncc3)nc3ccccc23)cc1 | 2% | -12% | -10% | / | ? | 4%
O=[N+]([O-])c1cccc(-c2csc(N/N=C/c3cccc(O)c3)n2)c1 | -4% | 7.9µM*[quencher] | -5% | / | 6.3µM* | -2%
CCOC(=O)c1c(C)[nH]c(C)c1C(=O)CSc1nnc(-c2ccco2)n1Cc1ccccc1 | 16µM* | -11% | 4% | -7% | -3% | 9%
CSCCNC(=O)c1ccc(C(C)(C)C)cc1 | -9% | -1% | 4% | 14µM* | -7% | -6%
Cc1ccc(-c2cc(NC(=O)CSc3n[nH]c(N)n3)n(-c3ccccc3)n2)cc1 | -5% | ? | -8% | -11% | -11% | 2%
COc1ccccc1NC(=O)Cn1c(=O)n(CC2CCC(C(=O)NCCc3ccccc3)CC2)c(=O)c2ccccc21 (centres undefined) | / | -5% | 10% | / | 7% | /
Cc1noc(C)c1-c1ccc2ncnc(NCCN3CCOCC3)c2c1 | 16% | / | / | / | / | /
Cc1ccc(C(=O)c2c(N)c(C(=O)Nc3ccccc3Cl)c3ccccn23)cc1 | / | -13% | -11% | / | -6% | /
COc1ccccc1CNC(=O)CCC(=O)N1Cc2ccccc2Oc2ncccc21 | / | -1% | 4% | / | -3% | /
